Test: resazurin metabolic signal in HepG2 cells – cell-based, resazurin fluorescence, 24 h, PK04 Diversity Set, profiling panel (AID 1172); also: test concentration not given here
Conditions: HepG2 viability, higher = more signal

Going from `COC(=O)[C@@]1(Cc2ccc(F)cc2)[C@H]2c3cc(C(=O)N4CCCC4)n(Cc4ccc(S(C)(=O)=O)cc4)c3C[C@H]2CN1C(=O)c1ccccc1` to `COC(=O)[C@@]1(Cc2ccccc2)[C@H]2c3cc(C(=O)N4CCCC4)n(Cc4ccc(S(C)(=O)=O)cc4)c3C[C@H]2CN1C(=O)c1ccccc1`, the z-score falls from -0.608 to -0.837.

First: CO[C@H]1O[C@H](CO)[C@@H](OC(=O)Nc2ccc(C(F)(F)F)cc2)[C@H](OC(=O)Nc2ccc3c(c2)OCO3)[C@@H]1OC(=O)Nc1ccc2c(c1)OCO2
Second: CCOC(=O)[C@H]1C/C=C/C[C@H](C(=O)OCC)C(=O)O[C@H]2[C@@H](OC)O[C@H](CO)[C@@H](OC(=O)c3c(OC)cccc3OC)[C@@H]2OC1=O
The z-score of the first is higher: -1.09 for the first, -3.51 for the second.

First: O=C1O[C@@H](c2ccccc2)[C@@H](c2ccccc2)N2[C@@H](c3ccccc3OCCO)[C@]3(C(=O)Nc4ccccc43)[C@@H](C(=O)Nc3nc4ccccc4s3)[C@H]12
Second: COc1ccc([Si](C)(C)[C@H]2[C@H](CCO)O[C@@]3(C(=O)N(Cc4ccc(N(C=O)c5ccccc5)cc4)c4ccccc43)[C@@H]2C)cc1
The z-score of the first is higher: -0.699 for the first, -1.57 for the second.

Going from `Cc1ccc(S[C@]2(C(=O)NCCCN(C)C)CC(=O)N(Cc3cc(C(F)(F)F)cc(C(F)(F)F)c3)[C@@H]2c2ccc(CO)cc2I)cc1` to `O=C1c2ccccc2[C@](Cc2ccccc2I)(C(=O)NCC(F)(F)F)[C@H](c2ccc(CO)cc2)N1Cc1ccccc1Cl`, the z-score rises from -0.274 to 1.08.

First: O=C(NCCN1CCOCC1)[C@@H]1c2ccccc2C(=O)N(C2CCCCC2)[C@H]1c1ccc(CO)cc1
Second: O=C1c2ccccc2[C@](Cc2ccccc2I)(C(=O)NCCN2CCOCC2)[C@H](c2ccc(CO)cc2)N1C1CCCCC1
The z-score of the first is higher: -0.0383 for the first, -0.16 for the second.

Compared with `CC#CC(=O)Oc1ccccc1C=CC(=O)OCC`, `COC(=O)[C@H](Cc1ccccc1)N[C@@H](/C=C/C1CC1)[C@H](O)Cc1ccccc1` is lower in z-score: 1.86 for the first, 0.717 for the second.

Going from `COC(=O)[C@@]1(CCS(=O)(=O)c2ccccc2)N=C(c2ccc(OCCCO)cc2)O[C@H]1c1ccccc1CN=[N+]=[N-]` to `COC(=O)[C@@]1(Cc2ccc(F)cc2)[C@H]2c3cc(C(=O)N(C)C)n(Cc4ccccc4)c3C[C@H]2CN1C(=O)c1ccccc1`, the z-score falls from -0.882 to -1.49.

Going from `C=CC1(C(=O)OC)CC=C(C(=O)OC)CC1` (stereo not given) to `C=C(COC)/C(=C/C[C@H](OC(C)=O)c1ccc(CO)o1)c1cc(C(=O)OC)ccc1OC`, the z-score falls from 0.249 to -0.613.

Going from `CC(C)C(CO)N1C(=O)[C@@H]2C3C(=O)OCCC/C=C\[C@H]3OC23C=CCN(CCN2CCOCC2)C(=O)[C@@H]13` (stereo not given in full) to `CN(C)CCCCCCNC(=O)[C@H]1C[C@H]2C(=O)N3CCC[C@H]3C(=O)N2[C@H]1c1ccc(O)cc1`, the z-score rises from -0.723 to -0.564.

Compared with `COc1cc(C(O)C2C=CC3C(=O)NC(=O)C3N2Nc2ccccn2)cc(OC)c1OC` (stereo not given), `CCC(CC)C(O)C1C=CC2C(=O)NC(=O)C2N1Nc1ccccn1` (stereo not given) is lower in z-score: -0.927 for the first, -1.34 for the second.

Going from `C=C[C@@H](COC(=O)OC(C)(C)C)N(Cc1ccc(OC)cc1)S(=O)(=O)c1ccc(Br)cc1` to `C=C[C@H](C)[C@@H](OC(=O)Nc1ccc(OC)cc1)c1ccc(O)c2ccccc12`, the z-score falls from 0.163 to -1.31.

Going from `CCOC(=O)C[C@H]1[C@H](OC(=O)c2ccc(C(=O)c3ccccc3)cc2)[C@@H](NC(=O)c2ccc3ccccc3c2)c2cc(OCCCO)ccc2N1C(=O)Cc1ccc(OC)cc1` to `COc1ccc([Si](C)(C)[C@@H]2[C@@H](CCO)O[C@]3(C(=O)N(Cc4ccc(N(C=O)c5ccccc5)cc4)c4ccccc43)[C@H]2C)cc1`, the z-score falls from -0.0265 to -1.59.

Going from `COc1ccc([Si](C)(C)[C@H]2[C@H](CC(=O)N3Cc4ccccc4C[C@H]3CO)O[C@@]3(C(=O)N(Cc4cccc(N5CCC5=O)c4)c4ccccc43)[C@@H]2C)cc1` to `COC(=O)[C@@]1(Cc2ccccc2)[C@H]2c3cc(C(=O)N(C)C)n(Cc4ccsc4Br)c3C[C@H]2CN1C(=O)c1ccccc1`, the z-score falls from -0.774 to -1.77.

Compared with `OCCCC1=CC(c2cccs2)N(Cc2cc3c(cc2Br)OCO3)CC1` (stereo not given), `CCCCCCc1nc(-c2ccc(OC)nc2)cc2c1[Si](C(C)C)(C(C)C)O[C@H]2c1ccccc1` is higher in z-score: -0.429 for the first, 0.153 for the second.

Compared with `O=C(NCCO)C1=C[C@H](Oc2ccccc2I)[C@@H](O)[C@H](N(Cc2ccco2)C(=O)Cc2ccccc2)C1`, `O=C(CS)NCCCCCCNC(=O)[C@@H]1C[C@@H]2C(=O)NCC(=O)N2[C@@H]1c1cccc(OCCO)c1` is higher in z-score: -1.23 for the first, -0.3 for the second.

Source: PubChem BioAssay
